Data published in the OligoGym collection.

Biological target: FAM89B
Assay: pooled miR-30 sensor sort-seq; sequence = guide strand
Conditions: shRNA
Also: reference of the scale not given here.

Row | Sequence | sensor-assay potency score (higher = more potent)
1 | TGACAGGACGACGCGGGCCGGC | -1.62
2 | TAGTCCTGGATTGACTCGTACA | -1.39
3 | TCAGGTCTTGGCACAGGTGTTT | -0.832
4 | TTTGTAGTCCTGGATTGACTCG | -1.36
5 | TCCTGGATTGACTCGTACAGGC | -1.73
6 | AACATCTCCTTGCGCAGCGCGG | -1.39
7 | TGGATTGACTCGTACAGGCCCC | -0.992
8 | ATCGGGAGGCTCCTCGTCGTCA | -1.39
9 | TGTAGTCCTGGATTGACTCGTA | -0.175
10 | TTGTAGTCCTGGATTGACTCGT | 0.301
11 | TTGCGCAGCGCGGCCAGCGCTG | -1.52
12 | TTAAGGAGGCCGCTGAGGCCGC | -1.49

Biological target: FAM9C
Assay: as above
Conditions: shRNA

Row | Sequence | sensor-assay potency score (higher = more potent)
13 | TAACAGGTTTTCTTTCCTCATG | -1.34
14 | TTAACTAAACACTGTCATGTGG | 0.189
15 | ATTCTGTTCTTTATTTCGCTGC | -0.428
16 | TTTGCAATCTTTTCAATCCTTT | -0.0948
17 | AATATCTTCTAGCTCCTTGGTA | -0.174
18 | AACATTTTTAATTCTGTTCTTT | -0.182
19 | TATTTTAATTTGTTCTTCCTTT | -0.236
20 | ATCAGTTACATCTCCCTCCTTT | -0.105
21 | TTTTGCAATCTTTTCAATCCTT | 0.00533
22 | TAACTAAACACTGTCATGTGGT | 0.0242
23 | TTACTGGATCCTTTCCTGCAAG | -1.19
